Source: PubChem BioAssay
Several values for one entry are separate records, joined by “and”; a condition that tells them apart may be missing. Equal entries are not always repeated. Records with an inconclusive call do not appear. For some assays here: Potency and affinity values are given separately. Activity calls are given as the source filed them. Unless noted, the rule behind the calls is not given here.

Assays:
[1] = drug combination toxicity in non-malignant astrocytes – cell-based, BGB or cisplatin IC20 combos, cytotoxicity control for chromothriptic childhood tumor combination screen (AID 1671460; in the data active = inhibition above about 80%;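 note: cells exposed to compounds for 96 hours before viability readout; 0% = vehicle and 100% = killing control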); settings: Human astrocytes, viability inhibition, drug combinations, at 0.5 µM, stronger effect = higher value
[2] = molecular target: ATP-dependent translocase ABCB1 (Homo sapiens) (UniProt P08183); test: P-glycoprotein substrate transport blockade – cell-based (AID 377; in the data active = fluorescence slope change above about 50%); settings: MDR1-expressing cells, fluorescent substrate accumulation slope; stronger effect = higher value; concentration not given here
Chain of ATP-dependent translocase ABCB1 (Homo sapiens) (P08183 whole entry, looked up, the tested form may be a part): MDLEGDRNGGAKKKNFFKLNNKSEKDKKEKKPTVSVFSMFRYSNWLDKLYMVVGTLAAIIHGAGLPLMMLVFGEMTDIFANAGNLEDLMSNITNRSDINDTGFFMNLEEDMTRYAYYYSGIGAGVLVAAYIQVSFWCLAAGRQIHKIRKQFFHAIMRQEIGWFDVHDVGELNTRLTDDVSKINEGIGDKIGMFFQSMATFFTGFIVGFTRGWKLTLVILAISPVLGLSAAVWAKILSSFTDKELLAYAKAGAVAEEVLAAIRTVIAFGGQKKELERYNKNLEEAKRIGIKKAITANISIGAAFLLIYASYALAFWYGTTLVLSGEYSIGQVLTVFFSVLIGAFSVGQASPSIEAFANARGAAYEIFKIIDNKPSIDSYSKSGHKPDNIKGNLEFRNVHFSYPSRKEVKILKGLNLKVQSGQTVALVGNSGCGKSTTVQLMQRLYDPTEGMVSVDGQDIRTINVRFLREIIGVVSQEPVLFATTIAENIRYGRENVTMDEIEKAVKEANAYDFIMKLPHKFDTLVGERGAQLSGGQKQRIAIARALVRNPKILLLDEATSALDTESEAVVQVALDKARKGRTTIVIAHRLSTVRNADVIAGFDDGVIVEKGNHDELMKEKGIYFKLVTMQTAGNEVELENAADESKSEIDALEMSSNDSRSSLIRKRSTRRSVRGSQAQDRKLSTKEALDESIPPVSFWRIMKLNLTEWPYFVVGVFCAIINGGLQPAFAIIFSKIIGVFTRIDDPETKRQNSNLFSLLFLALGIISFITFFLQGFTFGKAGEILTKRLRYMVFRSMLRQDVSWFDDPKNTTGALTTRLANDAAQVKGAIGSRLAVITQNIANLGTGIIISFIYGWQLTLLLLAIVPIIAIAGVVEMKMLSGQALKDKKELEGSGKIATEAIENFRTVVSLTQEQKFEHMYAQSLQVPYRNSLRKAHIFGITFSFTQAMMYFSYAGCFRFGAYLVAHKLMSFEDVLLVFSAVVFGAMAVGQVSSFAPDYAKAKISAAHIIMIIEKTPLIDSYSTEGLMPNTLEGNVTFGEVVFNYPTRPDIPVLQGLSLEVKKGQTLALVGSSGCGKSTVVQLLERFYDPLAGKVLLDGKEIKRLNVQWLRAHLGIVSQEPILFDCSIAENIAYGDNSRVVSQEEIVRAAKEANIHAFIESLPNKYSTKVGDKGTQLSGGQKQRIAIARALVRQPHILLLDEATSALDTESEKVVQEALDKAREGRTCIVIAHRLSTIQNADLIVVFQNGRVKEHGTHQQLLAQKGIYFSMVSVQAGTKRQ

[3] = molecular target: Mitogen-activated protein kinase 7 (Homo sapiens) (UniProt Q13164); test: Gal4-ERK5 driven luciferase induction – cell-based, HTS, primary screen (AID 1508626;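 active = luciferase signal above three times the same-plate solvent-only control wells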;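 note: luciferase driven by Gal4-ERK5 fusion binding five Gal4 sites before minimal TATA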); settings: HeLa Gal4-ERK5 transactivation, 18 h, at 5 µM, stronger effect = higher value
Chain of Mitogen-activated protein kinase 7 (Homo sapiens) (Q13164 whole entry, looked up, the tested form may be a part): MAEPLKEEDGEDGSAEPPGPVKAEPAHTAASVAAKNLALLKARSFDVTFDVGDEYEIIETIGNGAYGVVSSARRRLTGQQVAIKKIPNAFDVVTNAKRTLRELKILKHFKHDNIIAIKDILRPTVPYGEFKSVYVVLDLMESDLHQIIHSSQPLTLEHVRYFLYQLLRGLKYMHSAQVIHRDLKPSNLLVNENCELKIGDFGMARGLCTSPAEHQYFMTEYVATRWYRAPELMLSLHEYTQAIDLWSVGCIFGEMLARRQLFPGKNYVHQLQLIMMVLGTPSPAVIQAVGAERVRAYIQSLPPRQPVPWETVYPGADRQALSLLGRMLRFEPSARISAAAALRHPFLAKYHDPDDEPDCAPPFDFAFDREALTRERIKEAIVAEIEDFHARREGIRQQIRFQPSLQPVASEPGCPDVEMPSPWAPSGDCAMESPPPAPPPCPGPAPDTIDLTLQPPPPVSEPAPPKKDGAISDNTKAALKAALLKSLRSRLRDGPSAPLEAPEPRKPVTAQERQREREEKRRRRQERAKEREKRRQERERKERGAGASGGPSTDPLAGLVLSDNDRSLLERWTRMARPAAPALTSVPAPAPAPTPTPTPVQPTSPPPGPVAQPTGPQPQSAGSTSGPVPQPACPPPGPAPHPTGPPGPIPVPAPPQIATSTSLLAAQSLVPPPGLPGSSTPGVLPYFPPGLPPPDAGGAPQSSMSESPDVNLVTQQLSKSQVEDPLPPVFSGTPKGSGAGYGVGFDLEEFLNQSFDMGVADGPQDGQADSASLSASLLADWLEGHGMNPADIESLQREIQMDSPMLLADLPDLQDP

[4] = compounds altering viability of human ES cells (AID 493140); settings: human embryonic stem cell survival screen; stronger effect = higher value;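 note: cells exposed to compounds for four days before counting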
[5] = signal quenchers or enhancers, Cy5 substrate/SSB – biochemical, NIH Clinical Collection, E. coli SSB, artefact control for HCV NS3 helicase inhibitor project (AID 743268); settings: Cy5-oligo bound E. coli SSB, fluorescence interference
[6] = tested on: Hepatitis C virus NS3 helicase; test: blockers of NS3h binding to DNA – biochemical, fluorescence polarization, NIH Clinical Collection, primary screen (AID 743270); settings: NS3 helicase binding to Cy5-dT15 DNA, stronger effect = higher value, concentration not given here
[7] = molecular target: Single-stranded DNA-binding protein (Escherichia coli (strain K12)) (UniProt P0AGE0); test: SSB-ssDNA binding inhibitors – biochemical, fluorescence polarization, NIH Clinical Collection, counter-screen for HCV NS3 helicase inhibitor project (AID 743271; in the data active = inhibition above about 28%); settings: E. coli SSB-DNA binding, stronger effect = higher value, concentration not given here
[8] = compounds distorting NS3 helicase fluorescence signal – biochemical, NIH Clinical Collection, artefact control for HCV NS3 helicase inhibitor project (AID 743272); settings: fluorescence interference counterscreen, HCV NS3 helicase assay; stronger effect = lower value;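 note: HCV NS3 helicase with a Cy5 labelled single stranded DNA probe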
[9] = liver-stage malaria parasite load reduction – cell-based, known kinase inhibitor set, luminescence, hepatoma host viability (AID 624392); settings: Plasmodium liver stage in hepatoma cells, luciferase luminescence, concentration not given here; liver cell % of control: measured here: host liver cell viability; parasite % of control: stronger effect = lower value;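 note: infected cells incubated roughly two days before readout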
[10] = blockers of polyQ-driven CASP3 activation – cell-based (AID 1583); settings: polyglutamine-induced caspase-3 activation, cell assay; stronger effect = higher value;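 tested at 10 µM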
[11] = yeast 75Q aggregation reduction – 75Q-TubU reporter (AID 1593); settings: Yeast 75Q polyglutamine aggregation reporter
[12] = restoration of touch response, mutant HTT neurons – whole organism, C. elegans mechanosensory neurons, N-terminal huntingtin (AID 1599); settings: C. elegans polyQ-huntingtin mechanosensory neurons, stronger effect = higher value
[13] = blockers of cytochrome c efflux from mitochondria – biochemical, purified mitochondria (AID 1603); settings: stronger effect = lower value;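 note: mouse liver mitochondria challenged with calcium chloride; signal normalized to the plate average as 100%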
[14] = polyglutamine aggregate formation blockers (AID 1604); settings: polyglutamine-induced protein aggregation inhibition assay; stronger effect = higher value; tested at 2.5 µM
[15] = glutamate transport activators, MN-1 cells, MN-1 cell line (AID 1612); settings: MN-1 motor neuron cells, stronger effect = higher value;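 note: tested at 1 µM final; 0% = mean of DMSO vehicle wells on each plate; positive means more glutamate uptake than control and negative means less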
[16] = GFP-Q80 aggregate reduction, neuronal-like cells, cell-based, NGF-treated PC12, GFPQ80 (AID 1614); settings: PC12 NGF-treated GFP-polyQ80 inclusion reduction;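 note: lower means fewer inclusions and 0 means no inclusions at all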
[17] = 75Q-TubH aggregate inhibition, S. cerevisiae, yeast (AID 1616); settings: S. cerevisiae 75Q-TubH polyglutamine aggregation suppression; stronger effect = higher value
[18] = measured here: combo with BGB IC20
[19] = measured here: combo with cisplatin IC20

Compound: C[C@@]1(c2nc3c(C(N)=O)cccc3[nH]2)CCCN1
- inhibition [1]: -5.3% (inactive) and -11.3% (inactive)
- inhibition [1, 18]: -6.99% and -18.5%
- inhibition [1, 19]: -13.8% and -3.66%

Compound: CC(C)[N+]1(C)[C@@H]2CC[C@H]1CC(OC(=O)C(CO)c1ccccc1)C2 (stereo not given in full)
- fluorescence slope change [2]: 52.9% (active)
- luciferase signal [3]: 44 AU (inactive)

Compound: CO[C@@]1(NC(=O)C2SC(=C(C(N)=O)C(=O)O)S2)C(=O)N2C(C(=O)O)=C(CSc3nnnn3C)CS[C@@H]21 (stereo not given in full)
- survival [4]: 11.4 (inactive)

Compound: CCOC(=O)O[C@]1(C(=O)COC(=O)CC)CC[C@H]2[C@@H]3CCC4=CC(=O)C=C[C@]4(C)[C@H]3[C@@H](O)C[C@@]21C
- survival [4]: 5.17 (inactive)

Compound: C[C@@H]1CCC[C@H](C)N1NC(=O)c1ccc(Cl)c(S(N)(=O)=O)c1
- fluorescence slope change [2]: 11.3% (inactive)
- luciferase signal [3]: 100 AU (inactive)

Compound: CCOC(=O)NCCCC(=O)NCCc1ccccc1
- inhibition [1]: 6.08% (inactive) and 5.44% (inactive)
- inhibition [1, 18]: 1.7% and -5.49%
- inhibition [1, 19]: 7.7% and 23%

Compound: C[C@]12CC[C@@H]3c4ccc(OS(=O)(=O)O)cc4CC[C@H]3[C@@H]1CCC2=O
- survival [4]: 5.67 (inactive)
- fluorescence ratio [5]: 1.03 (inactive)
- inhibition [6]: -1.09% (inactive)
- inhibition [7]: -2.76% (inactive)
- fluorescence ratio [8]: 1.01 (inactive)
- luciferase signal [3]: 76 AU (inactive)

Compound: O=C(NCC1(c2nc(-c3ccccc3)cs2)CCOCC1)c1cccc(-c2noc(C(F)(F)F)n2)c1
- inhibition [1]: -27.1% (inactive) and -7.2% (inactive)
- inhibition [1, 18]: -8.11% and -1.8%
- inhibition [1, 19]: -58.3% and -12.6%

Compound: NCc1ccccc1CC(=O)N[C@@H]1C(=O)N2C(C(=O)O)=C(CSc3nnnn3CC(=O)O)CS[C@H]12
- survival [4]: 7.42 (inactive)

Compound: CO[C@H]1C[C@H](O[C@H]2[C@H](C)[C@@H](O[C@@H]3O[C@H](C)C[C@H](N(C)C)[C@H]3OC(C)=O)[C@@H](C)C[C@@]3(CO3)C(=O)[C@H](C)[C@@H](OC(C)=O)[C@@H](C)[C@@H](C)OC(=O)[C@@H]2C)O[C@@H](C)[C@@H]1OC(C)=O
- luciferase signal [3]: 232 AU (inactive)

Compound: CC1(C)S[C@@H]2[C@H](NC(=O)[C@H](NC(=O)N3CCNC3=O)c3ccccc3)C(=O)N2[C@H]1C(=O)O
- luciferase signal [3]: 60 AU (inactive)

Compound: Cc1ccc(NC(=O)c2ccc(CN3CCN(C)CC3)cc2)cc1Nc1nc(-c2cccnc2)cs1
- liver cell % of control [9]: 46.6% and 78.6% and 98.8%
- parasite % of control [9]: 29.5% (inactive) and 24.2% (inactive) and 36% (inactive)

Compound: NC[C@H]1O[C@H](O[C@H]2[C@H](O)[C@@H](O[C@H]3O[C@H](CO)[C@@H](O)[C@H](N)[C@H]3O)[C@H](N)C[C@@H]2N)[C@H](O)[C@@H](O)[C@@H]1O
- inhibition [10]: 5.91%
- score [11]: 1.82
- rescue above control [12]: -8.71
- cytochrome c release ratio [13]: 1
- inhibition of aggregation [14]: 28.5%
- glutamate uptake change [15]: 2.43%
- inclusion score [16]: 2
- aggregation suppression score [17]: 1.68
- luciferase signal [3]: 40 AU (inactive)
